Sampled rows, rich in hits. Any-hit rate of the full collection: about 3.3%.
SUMO HTRF inh: inhibitors of human SUMOylation (UBC9) | HTRF SUMOylation assay, SAE1/SAE2 + UBC9, in vitro | inhibition, % at 35 µM | 290,000 tested, 0.36% active; in the data active = inhibition above about 50%, passing the limit was not always enough
Target sequence (P63279 whole entry, looked up): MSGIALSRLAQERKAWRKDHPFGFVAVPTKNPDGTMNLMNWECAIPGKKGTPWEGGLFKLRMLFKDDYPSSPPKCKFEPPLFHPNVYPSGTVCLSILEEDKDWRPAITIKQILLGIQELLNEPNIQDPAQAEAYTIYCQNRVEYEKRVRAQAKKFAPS
sPLA2-III inh: Inhibits HGIII-sPLA2 liposome hydrolysis, primary screen; Q9NZ20; 370,000 tested, 0.56% active; inhibition, % at 12.2 µM; QFRET BODIPY PC-A2 liposome hydrolysis, fluorescence;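 active = inhibition above mean plus 3 SD of compounds lying within the high and low control bounds, cut at about 19% in these data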;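 also: 0% = median of test compound wells and 100% = no enzyme DMSO wells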
UBC13 polyUb: human UBC13 polyubiquitination inhibition. P61088. UBC13 polyubiquitin chain formation, TR-FRET. inhibition, % at 20 µM. 330,000 tested, 0.47% active; in the data active = inhibition above about 45%, passing the limit was not always enough
Target sequence (P61088 whole entry, looked up): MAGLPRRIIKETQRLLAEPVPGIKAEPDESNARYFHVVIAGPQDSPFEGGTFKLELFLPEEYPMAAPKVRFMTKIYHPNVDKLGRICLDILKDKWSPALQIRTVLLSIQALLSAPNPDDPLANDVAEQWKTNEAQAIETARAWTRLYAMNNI
NR3A LBD binder: NR3A (human) ligand-binding domain modulation; AID 1259313; 340,000 tested, 2.5% active; NR3A LBD differential scanning fluorimetry, Tm shift; 0% = protein alone, 100% = glycine-bound protein; Tm shift relative to glycine control, % at 25 µM;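 active = melting temperature shift of at least 10% of the positive control shift, at one fixed dose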
* marks the source's active call; other numbers are inactive results; · = no result given.

SMILES	SUMO HTRF inh	sPLA2-III inh	UBC13 polyUb	NR3A LBD binder
COC(=O)C1CCN(C(=O)COC(=O)c2oc3ccccc3c2C)CC1	·	7.6	-8.5	16.8*
O=C(CCc1ccc(O)cc1)c1c(O)cc(O)cc1O	-15.5	0.8	3.9	21.3*
O=C(Cc1ccc([N+](=O)[O-])cc1)NCc1cccnc1	4.1	8.0	2.7	1.4
O=C(Nc1ccc(N2CCOCC2)c2nonc12)C1CCCC1	78.4	-8.8	-35.7	2.4
O=C(Nc1cccc(F)c1)O[C@@H]1CC[C@@]23CCCN2C(=O)CCC[C@H]3C1	·	-3.3	·	·
CCN(CC)c1ccc(C=C2C(=O)OC(c3ccccc3)OC2=O)cc1 (configuration not stated)	10.6	1.4	-19.8	31.6*
Cc1cc(C)n2nc(C(=O)N/N=C/c3ccc(Cl)cc3)nc2n1	7.7	-3.8	8.5	0.5
Cc1ccc(C(=O)C2CCN(CC(=O)N(C)C3CCCCC3)CC2)cc1	·	10.6	·	·
C[C@H]1COc2cc(Br)ccc2S(=O)(=O)N1Cc1cn(CCC2OCCO2)nn1	·	9.2	·	·
O=C(Nc1ccc(S(=O)(=O)N2CCCCC2)cc1)c1ccc(Cl)nc1	·	-3.5	7.0	24.1*
O=C(NCC1CCN(C(=O)C(=O)c2cccs2)CC1)c1ccc2c(c1)CCO2	·	17.5	·	·
CCOC(=O)CNCCC(=O)c1ccc(Br)cc1	-24.9	15.9	2.4	22.2*
O=C(COC(=O)c1ccco1)Nc1nc2c(F)c(F)c(F)cc2s1	12.0	-9.4	-2.8	-4.9
COc1cccc(C(=O)Nc2ccccc2)c1	32.1	3.7	4.6	25.9*
O=C(c1ccc2ccccc2c1)N1CCN(c2ccc([N+](=O)[O-])c(N3CCOCC3)c2)CC1	16.3	-18.2	-11.4	17.3*
CSC1=NC2(CC(c3ccccc3)Oc3cc(O)ccc32)CC(C)(C)N1 (configuration not stated)	-5.3	-10.4	15.4	10.8*
COc1ccc(C(=O)Nc2cccc(NC(=O)c3cccs3)c2)cc1	-7.5	-2.1	-7.3	8.0
COC(=O)[C@H](C(C)C)N(Cc1cn(Cc2ccc(C)cc2)nn1)S(=O)(=O)c1ccccc1Br	·	-6.5	·	·
NC(=O)c1c(/N=C/c2cccnc2)sc2c1CCCC2	0.6	-6.6	9.6	11.0*
Cc1cnc(C(=O)OCC(=O)Nc2sc3c(c2C#N)CCC3)cn1	·	2.3	-1.6	-1.9
COc1ccc(/C=N/NC(=O)c2cccc([N+](=O)[O-])c2)c2ccccc12	9.8	4.2	-9.6	33.7*
CSCCC(NC(=O)COc1ccccc1)C(=O)OCCOc1ccc(C)cc1 (configuration not stated)	·	-7.9	-5.2	1.7
Fc1c(-c2ccc3ncnc(NCc4cccs4)c3c2)ccc2c1OCO2	·	-4.5	·	·
Cc1ccc(N2CN(Cc3cccnc3)CNC2=S)cc1	3.1	0.7	-1.6	-0.3
COc1cccc(C(=O)Nc2ccc(NC(=O)c3cc4ccccc4o3)c(OC)c2)c1	33.0	-4.9	6.9	23.3*
SMILES	SUMO HTRF inh	sPLA2-III inh	UBC13 polyUb	NR3A LBD binder
N#CC1=C(N)NC(SCC(=O)c2ccc(Br)cc2)=C(C#N)C12CCCCC2	-18.7	-47.6	-6.6	16.5*
Cc1ccc(C)c(NC(=O)c2cc(-c3ccc(Cl)cc3)nc3ccccc23)c1	·	2.5	·	·
CCCC1CCC2(CC1)CCC2OC(=S)NCCc1ccc(Cl)cc1 (configuration not stated)	·	11.8	·	·
O=C(N/N=C/c1ccccc1O)c1ccncc1	·	0.7	-9.6	20.9*
CC(C)C[C@@H]1COc2cccc(N3CCCC3)c2S(=O)(=O)N1C	·	-5.2	·	·
COC(CNC(=O)c1ccc2nc(-c3cccs3)c(-c3cccs3)nc2c1)OC	-9.4	6.8	12.0	16.4*
COc1ccc(C(=O)/C=C2/Sc3cc4c(cc3N2C)OCO4)cc1	3.7	2.0	-0.1	-2.4
COc1ccc(NC(=O)CC2C(=O)N(c3ccc(Cl)cc3)C(=S)N2NC(=O)c2cccc(F)c2)cc1 (configuration not stated)	13.5	-48.8	-6.9	15.9*
O=C(CC(Nc1ccccc1)C(=O)O)c1ccccc1 (configuration not stated)	24.3	-3.6	0.1	35.9*
C[C@@H]1CN([C@H](C)CO)C(=O)c2cc(NC(=O)Nc3cccc4ccccc34)ccc2O[C@H]1CN(C)Cc1ccc(C(F)(F)F)cc1	·	-23.2	-18.3	22.8*
CCOC(=O)[C@]12CCCCC/C=C\1N(CCc1ccc(Cl)cc1)C(=O)[C@H]2CC(=O)N1CCSCC1	·	0.0	·	·
O=C(CN1CCCCC1)Nc1ccc(S(=O)(=O)N2CCCCCC2)cc1	-11.4	-5.0	-7.6	11.2*
